A number with no mark means an inactive call. Activity calls are given as the source filed them. Rule as the data show it, unless noted: active = inhibition above about 28%; inactive = the rest. Bridge positions count the residues as written; N and C are the ends. Square brackets hold non-standard residues; d marks the D form. Peptide text beside a SMILES is read from it.
Legend:
[1] = target: Nuclear receptor coactivator 3 (Homo sapiens) (UniProt Q9Y6Q9); experiment: NCOA3 GAL4-fusion reporter inhibition – cell-based, luminescence, quadruplicate, confirmation (AID 588792;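 active = mean inhibition over 43.08%, the solvent-only control mean plus 3 SD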;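 also: 0% = DMSO treated cells and 100% = gossypol at 36 µM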); settings: HEK293 GAL4-SRC3 luciferase reporter, at 3.6 µM, active compounds read high
Nuclear receptor coactivator 3 (Homo sapiens), sequence (Q9Y6Q9 whole entry, looked up, the tested form may be a part): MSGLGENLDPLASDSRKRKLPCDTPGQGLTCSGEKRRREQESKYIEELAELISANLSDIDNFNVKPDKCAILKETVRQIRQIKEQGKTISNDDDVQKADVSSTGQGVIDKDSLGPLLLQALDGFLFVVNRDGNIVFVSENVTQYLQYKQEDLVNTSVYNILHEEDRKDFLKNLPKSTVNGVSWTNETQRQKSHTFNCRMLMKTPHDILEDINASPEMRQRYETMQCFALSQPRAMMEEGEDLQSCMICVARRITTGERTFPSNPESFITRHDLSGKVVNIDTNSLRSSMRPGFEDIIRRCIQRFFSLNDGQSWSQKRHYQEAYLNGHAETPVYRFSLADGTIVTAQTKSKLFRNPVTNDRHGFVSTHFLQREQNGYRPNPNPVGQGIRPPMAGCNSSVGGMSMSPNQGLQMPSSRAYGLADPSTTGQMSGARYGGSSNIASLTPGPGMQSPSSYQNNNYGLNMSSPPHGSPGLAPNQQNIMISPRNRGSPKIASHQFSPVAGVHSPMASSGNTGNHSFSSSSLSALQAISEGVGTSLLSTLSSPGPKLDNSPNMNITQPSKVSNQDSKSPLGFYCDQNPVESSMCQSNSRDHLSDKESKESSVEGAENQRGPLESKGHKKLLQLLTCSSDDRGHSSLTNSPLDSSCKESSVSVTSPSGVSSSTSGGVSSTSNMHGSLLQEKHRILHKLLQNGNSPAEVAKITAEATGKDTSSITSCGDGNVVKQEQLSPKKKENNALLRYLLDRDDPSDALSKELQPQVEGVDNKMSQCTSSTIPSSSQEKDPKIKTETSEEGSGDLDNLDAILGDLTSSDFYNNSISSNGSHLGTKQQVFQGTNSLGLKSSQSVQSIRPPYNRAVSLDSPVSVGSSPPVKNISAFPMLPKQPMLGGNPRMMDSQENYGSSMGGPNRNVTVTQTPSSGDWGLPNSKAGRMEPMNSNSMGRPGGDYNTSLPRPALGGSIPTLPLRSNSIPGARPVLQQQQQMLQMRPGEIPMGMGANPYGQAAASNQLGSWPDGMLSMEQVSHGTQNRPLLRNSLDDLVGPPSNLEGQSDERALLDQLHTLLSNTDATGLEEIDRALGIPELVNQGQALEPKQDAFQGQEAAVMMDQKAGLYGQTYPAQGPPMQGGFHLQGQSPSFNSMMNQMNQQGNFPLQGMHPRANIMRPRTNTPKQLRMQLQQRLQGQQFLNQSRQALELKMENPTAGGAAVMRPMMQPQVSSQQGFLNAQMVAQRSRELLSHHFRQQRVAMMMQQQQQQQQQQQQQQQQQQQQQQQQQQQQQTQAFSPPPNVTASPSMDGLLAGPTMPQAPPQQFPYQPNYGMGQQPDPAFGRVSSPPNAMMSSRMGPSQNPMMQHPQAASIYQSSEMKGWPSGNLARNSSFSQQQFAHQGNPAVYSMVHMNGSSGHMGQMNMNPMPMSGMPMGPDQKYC

[2] = system: transactivating tegument protein VP16 (Human herpesvirus 1), Gal4-VP16 luciferase reporter; experiment: repression of VP16-driven luciferase reporter – cell-based, luminescence, high throughput, counter-screen for SRC3 inhibitor project (AID 588794; in the data active = inhibition above about 30%); settings: mammalian cells, at 3.6 µM, active compounds read high
[3] = target: Nuclear receptor coactivator 1 (Homo sapiens) (UniProt Q15788); experiment: NCOA1 GAL4-fusion reporter inhibition – cell-based, luminescence, quadruplicate, confirmation (AID 588820;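 active = mean inhibition above 46.68%, the untreated control wells mean plus 3 SD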;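 also: 0% = DMSO wells and 100% = gossypol 36 µM treated wells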); settings: HEK293 GAL4-SRC1 luciferase reporter, at 3.6 µM, active compounds read high
Nuclear receptor coactivator 1 (Homo sapiens), sequence (Q15788 whole entry, looked up, the tested form may be a part): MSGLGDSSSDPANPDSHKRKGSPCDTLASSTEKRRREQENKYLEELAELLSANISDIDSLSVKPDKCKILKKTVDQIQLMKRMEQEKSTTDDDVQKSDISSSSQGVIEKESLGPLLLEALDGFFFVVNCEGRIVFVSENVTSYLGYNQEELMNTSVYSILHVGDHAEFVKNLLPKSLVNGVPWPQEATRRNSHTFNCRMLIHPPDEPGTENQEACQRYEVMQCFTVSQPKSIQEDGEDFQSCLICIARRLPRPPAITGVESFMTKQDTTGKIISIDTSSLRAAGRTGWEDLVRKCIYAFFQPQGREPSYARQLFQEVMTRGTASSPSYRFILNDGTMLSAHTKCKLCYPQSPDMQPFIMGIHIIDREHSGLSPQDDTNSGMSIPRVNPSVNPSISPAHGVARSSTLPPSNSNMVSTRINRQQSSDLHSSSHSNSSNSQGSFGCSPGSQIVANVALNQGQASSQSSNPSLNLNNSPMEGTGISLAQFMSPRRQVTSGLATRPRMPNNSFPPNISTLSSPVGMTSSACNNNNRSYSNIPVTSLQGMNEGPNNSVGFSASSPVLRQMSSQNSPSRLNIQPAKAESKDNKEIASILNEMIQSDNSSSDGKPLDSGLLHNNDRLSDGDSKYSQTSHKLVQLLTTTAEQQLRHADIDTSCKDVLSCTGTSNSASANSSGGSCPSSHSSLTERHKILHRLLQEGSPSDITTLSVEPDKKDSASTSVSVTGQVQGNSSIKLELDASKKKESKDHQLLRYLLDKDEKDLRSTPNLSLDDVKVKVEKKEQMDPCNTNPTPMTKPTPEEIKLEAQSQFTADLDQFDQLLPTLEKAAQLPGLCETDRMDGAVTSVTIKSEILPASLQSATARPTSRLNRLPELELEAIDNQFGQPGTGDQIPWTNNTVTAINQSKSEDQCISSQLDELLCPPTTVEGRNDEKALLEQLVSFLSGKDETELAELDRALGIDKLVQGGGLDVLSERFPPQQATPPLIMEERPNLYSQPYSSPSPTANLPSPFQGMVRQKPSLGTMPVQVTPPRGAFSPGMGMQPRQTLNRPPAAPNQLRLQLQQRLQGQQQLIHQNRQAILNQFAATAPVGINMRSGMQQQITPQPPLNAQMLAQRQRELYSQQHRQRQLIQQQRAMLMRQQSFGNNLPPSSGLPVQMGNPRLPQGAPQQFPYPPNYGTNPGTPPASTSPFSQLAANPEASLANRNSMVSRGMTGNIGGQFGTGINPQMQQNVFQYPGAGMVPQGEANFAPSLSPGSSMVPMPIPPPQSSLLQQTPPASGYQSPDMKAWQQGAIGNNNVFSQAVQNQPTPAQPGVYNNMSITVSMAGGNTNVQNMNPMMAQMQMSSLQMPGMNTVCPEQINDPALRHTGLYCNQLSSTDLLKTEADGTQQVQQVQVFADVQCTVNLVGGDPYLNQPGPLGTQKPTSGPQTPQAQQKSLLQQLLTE

[4] = repression of VP16-driven luciferase reporter – cell-based, luminescence, high throughput, counter-screen for SRC1 inhibitor project (AID 588824; in the data active = inhibition above about 25%); settings: cell-based VP16 transactivation luciferase luminescence; at 3.6 µM; active compounds read high
[5] = StAR promoter reporter inhibitors, counter-screen for LRH-1 inverse agonist project, cell-based, luminescence, high throughput (AID 651611); settings: StAR promoter luciferase reporter counterscreen, at 3.6 µM, active compounds read high
[6] = target: Nuclear receptor subfamily 5 group A member 2 (Homo sapiens) (UniProt O00482); experiment: NR5A2 activity suppression in reporter cells – cell-based, luminescence, confirmation (AID 651613; in the data active = inhibition above about 42%;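 also: HEK293T cells co-transfected with LRH-1 and StAR promoter luciferase reporter; 0% = vehicle wells and 100% = parental cells lacking receptor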); settings: cell-based LRH-1 luciferase reporter, inverse agonism; at 3.6 µM; active compounds read high
[7] = target: Steroidogenic factor 1 (Homo sapiens) (UniProt Q13285); experiment: inverse agonism at SF1 nuclear receptor – cell-based, luminescence, high throughput, counter-screen for LRH-1 inverse agonist project (AID 651614; in the data active = inhibition above about 44%;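 also: cells cotransfected with StAR promoter reporter and SF1 expression vector; 0% = vehicle on cells with receptor and 100% = vehicle on cells lacking receptor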); settings: cell-based SF1 luciferase reporter, at 3.6 µM, active compounds read high
Steroidogenic factor 1 (Homo sapiens), sequence (Q13285 whole entry, looked up, the tested form may be a part): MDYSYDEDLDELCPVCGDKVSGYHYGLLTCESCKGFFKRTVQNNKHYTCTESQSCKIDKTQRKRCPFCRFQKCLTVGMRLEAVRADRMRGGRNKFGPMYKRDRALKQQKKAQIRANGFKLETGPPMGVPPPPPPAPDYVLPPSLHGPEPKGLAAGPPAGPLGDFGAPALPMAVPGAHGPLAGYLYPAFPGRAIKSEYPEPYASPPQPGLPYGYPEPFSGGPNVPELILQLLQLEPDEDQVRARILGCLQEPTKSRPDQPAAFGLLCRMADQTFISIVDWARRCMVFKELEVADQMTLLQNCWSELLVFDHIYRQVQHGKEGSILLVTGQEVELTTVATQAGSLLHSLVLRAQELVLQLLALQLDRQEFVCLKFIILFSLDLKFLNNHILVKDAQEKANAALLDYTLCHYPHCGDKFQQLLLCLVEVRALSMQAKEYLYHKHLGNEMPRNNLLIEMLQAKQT

[8] = compounds suppressing VP16-driven luciferase signal – cell-based, luminescence, high throughput, counter-screen for LRH-1 inverse agonist project (AID 651615; in the data active = inhibition above about 33%); settings: Gal4-VP16 luciferase reporter cells, at 3.6 µM, active compounds read high
[9] = system: transactivating tegument protein VP16 (Human herpesvirus 1); experiment: compounds suppressing VP16-driven luciferase signal – cell-based, luminescence, single concentration, counter-screen for SRC2 inhibitor project (AID 652007; in the data active = inhibition above about 36%); settings: cell-based VP16 transactivation luciferase reporter, at 8.9 µM, active compounds read high
[10] = target: Nuclear receptor coactivator 2 (Homo sapiens) (UniProt Q15596); experiment: inhibition of GAL4-SRC2 driven luciferase expression – cell-based, luminescence, HEK293, triplicate, confirmation (AID 652008;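 active = mean inhibition above 46.5%, the solvent-only control mean plus 3 SD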;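 also: 0% = DMSO-treated cells and 100% = Gossypol at 36 µM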); settings: HEK293 GAL4-SRC2 luciferase reporter, at 8.9 µM, active compounds read high
Nuclear receptor coactivator 2 (Homo sapiens), sequence (Q15596 whole entry, looked up, the tested form may be a part): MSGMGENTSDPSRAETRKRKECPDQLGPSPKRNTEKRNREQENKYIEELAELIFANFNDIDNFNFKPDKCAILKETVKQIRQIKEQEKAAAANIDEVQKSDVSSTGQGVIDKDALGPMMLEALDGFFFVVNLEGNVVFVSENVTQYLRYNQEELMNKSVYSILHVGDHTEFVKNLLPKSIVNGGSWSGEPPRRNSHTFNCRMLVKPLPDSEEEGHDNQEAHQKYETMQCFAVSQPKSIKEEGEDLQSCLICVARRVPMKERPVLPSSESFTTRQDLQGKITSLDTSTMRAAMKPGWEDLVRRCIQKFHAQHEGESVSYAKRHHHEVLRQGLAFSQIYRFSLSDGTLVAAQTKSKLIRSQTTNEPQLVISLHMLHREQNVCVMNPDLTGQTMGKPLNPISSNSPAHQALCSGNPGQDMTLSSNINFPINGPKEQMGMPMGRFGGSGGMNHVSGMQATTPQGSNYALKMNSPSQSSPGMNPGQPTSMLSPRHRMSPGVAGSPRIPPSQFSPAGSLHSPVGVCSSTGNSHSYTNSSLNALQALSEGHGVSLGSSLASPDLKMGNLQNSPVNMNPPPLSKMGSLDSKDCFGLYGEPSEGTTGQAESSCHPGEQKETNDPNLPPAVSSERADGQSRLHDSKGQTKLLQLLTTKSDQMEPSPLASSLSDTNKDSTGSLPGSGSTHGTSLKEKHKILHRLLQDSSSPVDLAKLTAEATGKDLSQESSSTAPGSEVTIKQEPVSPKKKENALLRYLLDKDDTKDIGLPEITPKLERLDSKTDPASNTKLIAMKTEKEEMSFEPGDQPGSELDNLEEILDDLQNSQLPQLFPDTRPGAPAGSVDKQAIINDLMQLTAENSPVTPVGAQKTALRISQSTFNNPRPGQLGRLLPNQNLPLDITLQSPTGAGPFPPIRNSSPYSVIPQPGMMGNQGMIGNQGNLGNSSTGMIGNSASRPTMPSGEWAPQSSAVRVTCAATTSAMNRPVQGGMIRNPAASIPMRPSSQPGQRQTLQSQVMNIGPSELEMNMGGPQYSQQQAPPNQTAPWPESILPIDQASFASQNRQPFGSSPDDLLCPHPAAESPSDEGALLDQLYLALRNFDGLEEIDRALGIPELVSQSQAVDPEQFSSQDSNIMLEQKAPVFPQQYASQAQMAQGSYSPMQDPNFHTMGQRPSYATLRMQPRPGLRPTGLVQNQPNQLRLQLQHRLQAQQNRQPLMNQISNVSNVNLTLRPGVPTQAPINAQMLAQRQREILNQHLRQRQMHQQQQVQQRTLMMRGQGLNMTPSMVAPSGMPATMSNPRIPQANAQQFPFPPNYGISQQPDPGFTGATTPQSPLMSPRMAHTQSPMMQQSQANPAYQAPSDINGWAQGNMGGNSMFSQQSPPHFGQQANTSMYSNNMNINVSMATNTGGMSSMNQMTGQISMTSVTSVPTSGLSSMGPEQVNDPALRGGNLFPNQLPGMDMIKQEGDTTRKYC

SMILES | inhibition [1] | inhibition [2] | inhibition [3] | inhibition [4] | inhibition [5] | inhibition [6] | inhibition [7] | inhibition [8] | inhibition [9] | inhibition [10]
COc1cc(OC)cc(-c2cc3nc(C)c(CCC(=O)O)c(C)n3n2)c1 | 66.4% (active) | 69.9% (active) | 55.8% (active) | 64.1% (active) | 64.9% (active) | 76.4% (active) | 71% (active) | 69% (active) | 89.9% (active) | 93.3% (active)
C/C(CC(C)(C)C1CCCCC1)=N\NC(N)=S | 72.2% (active) | 60.3% (active) | 48.5% (active) | 59% (active) | 45.6% (active) | 80.8% (active) | 82.8% (active) | 68.6% (active) | 43.8% (active) | 38.4%
Nc1cc2ccncc2c2ccccc12 | 72% (active) | 51.6% (active) | 68.9% (active) | 47.8% (active) | 8.54% | 75.6% (active) | 63.2% (active) | 72.3% (active) | 22.2% | 43.4%
Nc1ncnc2c(C3OC(CO)C(O)C3O)scc12 (stereo not given) | 90.7% (active) | 95.1% (active) | 78.5% (active) | 94.9% (active) | 89.2% (active) | 107% (active) | 96.5% (active) | 92.9% (active) | 62.8% (active) | 57.2% (active)
COc1cc(C=CC(=O)c2cc(OC)c(OC)c(OC)c2)cc(OC)c1OC | 72.3% (active) | 57.4% (active) | 38.1% | 46.4% (active) | 73.1% (active) | 67.1% (active) | 76.1% (active) | 69.1% (active) | 47.7% (active) | 73% (active)
Cc1ccc(NC(=O)O/N=C/c2c(C)nn(C(C)(C)C)c2C)cc1Cl | 90.4% (active) | 88% (active) | 87.3% (active) | 85.3% (active) | 88.2% (active) | 93% (active) | 89.2% (active) | 86.5% (active) | 94.6% (active) | 98.3% (active)
O=C(CSCC(=O)Nc1ccccc1)N/N=C/c1c(O)ccc2ccccc12 | 49.3% (active) | 30.7% (active) | 45.4% | 33.4% (active) | 86% (active) | 102% (active) | 91.5% (active) | 82.9% (active) | -14.6% | 21.6%
CC(C)c1ccc(/C=C(\c2nc3ccccc3[nH]2)S(=O)(=O)c2ccccc2)cc1 | 54.2% (active) | 39.6% (active) | -0.35% | 24.9% | 33.9% (active) | 54.6% (active) | 54.7% (active) | 46.6% (active) | 36.6% (active) | 49.3% (active)
O=c1cnnc(N/N=C/c2ccccn2)[nH]1 | 81.9% (active) | 68.9% (active) | 76% (active) | 54.8% (active) | 87.7% (active) | 103% (active) | 83.3% (active) | 65.3% (active) | -24.3% | 26.5%
Cc1cc(C(=O)CSc2nc3ccccc3[nH]2)c(C)n1CC1CCCO1 (stereo not given) | 5.02% | 30.5% (active) | -86.8% | -6.65% | -34.6% | -80.8% | -1.87% | 32.9% (active) | 31.5% | 50.9% (active)
CCOc1cccc(/C=N/NC(=S)Nc2ccccc2[N+](=O)[O-])c1O | 70.3% (active) | 57.6% (active) | 44.9% | 38.2% (active) | 66.1% (active) | 22.9% | 65.2% (active) | 54% (active) | 39.7% (active) | 73.3% (active)
O=C(COc1ccc(Cl)cc1Cl)Nc1ccccn1 | 56.2% (active) | 53.6% (active) | 32.1% | 48.2% (active) | 46.9% (active) | 27.2% | 60.6% (active) | 32.3% (active) | 67.4% (active) | 85.2% (active)
Cc1cc(C)c(C#N)c(SCc2nnc(-c3ccccc3)o2)n1 | 66.3% (active) | 59.8% (active) | 38.8% | 32.9% (active) | 33.1% (active) | -23.7% | 27.9% | 15.5% | 46.2% (active) | 82.9% (active)
CSC1SCC2C(=O)N(C)C(C(C)C)C(=O)OCC(NC(=O)c3cnc4ccccc4n3)C(=O)NC(C)C(=O)N(C)C1C(=O)N(C)C(C(C)C)C(=O)OCC(NC(=O)c1cnc3ccccc3n1)C(=O)NC(C)C(=O)N2C (stereo not given) | 96.8% (active) | 96.7% (active) | 85.7% (active) | 96.8% (active) | 86.5% (active) | 107% (active) | 97.1% (active) | 97.3% (active) | 62.2% (active) | 51.1% (active)
O=C(COC(=O)c1ccc[nH]c1=O)Nc1ccc(N2CCCCC2)cc1 | 54.4% (active) | 20.8% | 42.2% | 5.72% | 42.1% (active) | 55% (active) | 41% | 6.65% | 45.1% (active) | 90.5% (active)
c1csc(CNc2ccc3c(c2)OCCO3)c1 | 23.3% | -33.9% | -25.5% | -34.9% | -19.7% | -77.1% | -20.9% | -49.8% | 60.7% (active) | 47.1% (active)
NC(=O)c1cc2ccncc2c2ccccc12 | 80.3% (active) | 64.8% (active) | 78.5% (active) | 59.3% (active) | 42.8% (active) | 62.1% (active) | 58.1% (active) | 77.2% (active) | 20.5% | 68.9% (active)
COC(=O)c1ccc2nc(Nc3nc4c(F)cc(F)cc4s3)sc2c1 | 23.9% | 40.6% (active) | -34.6% | 36.7% (active) | 28.2% (active) | -92.1% | 25.5% | -29.2% | -2.64% | 61.1% (active)
CC1CCc2c(sc(NC(=O)CSc3ncn[nH]3)c2C#N)C1 (stereo not given) | 56% (active) | 66.1% (active) | 31.9% | 61.4% (active) | 32.5% (active) | 56.7% (active) | 39.5% | 61.9% (active) | 87% (active) | 90.2% (active)
CCCN(CC)c1ncnc2[nH]ncc12 | 72.3% (active) | 52.6% (active) | 71.4% (active) | 50.1% (active) | 25.9% | 45% (active) | 37.1% | 69.2% (active) | -9.97% | 43.2%
Clc1ccc(-n2ncc3c(N4CCCCCC4)ncnc32)cc1 | 77% (active) | 69.2% (active) | 52.9% (active) | 54.3% (active) | 71% (active) | 24.8% | 65.8% (active) | 43% (active) | 57.4% (active) | 84.6% (active)
COc1cccc(/C=N/NC(=O)c2c(-c3ccccc3)noc2C)c1O | 38.4% | 37.1% (active) | 24.8% | 34.6% (active) | 68.8% (active) | 52.1% (active) | 64.6% (active) | 67.5% (active) | 2.72% | 33.1%
CCCC(=O)Nc1ccc(C(=O)N/N=C/c2ccc([N+](=O)[O-])o2)cc1 | 88.8% (active) | 69.5% (active) | 74.8% (active) | 66.5% (active) | 86.9% (active) | 102% (active) | 95.1% (active) | 80.5% (active) | 23.3% | 53.8% (active)
O=C(Nc1nc2cc3c(cc2s1)OCCO3)C1=COCCO1 | 30.4% | 26.9% | -78.2% | 13.4% | 24.4% | -3.27% | 52.2% (active) | 4.13% | 70.8% (active) | 81.6% (active)
Cc1nn(-c2nc3ccccc3[nH]2)c(=O)c2ccccc12 | 72.3% (active) | 65% (active) | 47.4% (active) | 68.3% (active) | 69.2% (active) | 63.9% (active) | 78.8% (active) | 59.3% (active) | 82.9% (active) | 89.3% (active)
Cc1c(/C(O)=C2/C(=O)C(=O)N(Cc3cccnc3)C2c2ccccn2)cnn1-c1ccccc1 (stereo not given) | 38.2% | 3.13% | 20.1% | -13.8% | 42% (active) | 23.4% | 36.8% | 7.05% | 11.9% | 52.3% (active)
CC[C@H](C)[C@@H]1NC(=O)[C@@H](CC(C)C)NC(=O)[C@H](C(C)C)NC(=O)[C@H]2CSSC[C@H](NC1=O)C(=O)N2 (cyclo(C[dC]V[dL]I); disulfide 1-2) | 99.9% (active) | 98.3% (active) | 99.6% (active) | 98% (active) | 96% (active) | 109% (active) | 97.7% (active) | 97.5% (active) | 98.3% (active) | 99.6% (active)
COc1ccc(/C=C2\SC(=O)N(CCCC(=O)Nc3ccc(C(=O)O)cc3)C2=O)cc1 | 78% (active) | 71.8% (active) | 72.8% (active) | 63.3% (active) | 74.1% (active) | 75.4% (active) | 71.5% (active) | 58.1% (active) | 88.3% (active) | 93.3% (active)
CC(C)(C)c1ccc(C(=O)O/N=C(\N)c2ccccn2)cc1 | 85.4% (active) | 77.2% (active) | 64.9% (active) | 67.5% (active) | 61.1% (active) | 45.8% (active) | 58.5% (active) | 62.5% (active) | 83.1% (active) | 94.4% (active)

From PubChem BioAssay
